From PubChem
In the library only some 7.3% were active in any assay of this set; here they are far more common.
ELG1 genotox: genotoxicity induction in ELG1-luciferase HEK293T cells | Potency, µM (doses to about 46 µM), for the others: at the top dose activity change, positive = activation, most hits filed as activators | HEK293T ELG1-luciferase reporter, luminescence, 16 h | AID 504466 | 330,000 compounds, 1.3% hits; note: % of control where 0% means no effect; nearly all actives have a fitted effect of over 60% in size
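DMSO vehicle served as control against compound-treated ELG1-luciferase HEK293T cells; exposure lasted 16 hr at 37 °C and 5% CO2, followed by ONE-Glo luminescence detection after 30 min.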
FLuc counter: firefly luciferase modulation, counter-screen for miR-21 project | purified FLuc, Km substrates, luminescence inhibition | Potency, µM (highest dose often 57.5 µM), inactives show at the top dose activity change, negative = inhibition, most hits filed as inhibitors | 360,000 compounds, 6.9% hits;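 note: plate controls were vehicle for no effect and reference inhibitor for full effect; nearly all actives have a fitted effect of over 55% in size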
Target sequence (P08659 whole entry, looked up): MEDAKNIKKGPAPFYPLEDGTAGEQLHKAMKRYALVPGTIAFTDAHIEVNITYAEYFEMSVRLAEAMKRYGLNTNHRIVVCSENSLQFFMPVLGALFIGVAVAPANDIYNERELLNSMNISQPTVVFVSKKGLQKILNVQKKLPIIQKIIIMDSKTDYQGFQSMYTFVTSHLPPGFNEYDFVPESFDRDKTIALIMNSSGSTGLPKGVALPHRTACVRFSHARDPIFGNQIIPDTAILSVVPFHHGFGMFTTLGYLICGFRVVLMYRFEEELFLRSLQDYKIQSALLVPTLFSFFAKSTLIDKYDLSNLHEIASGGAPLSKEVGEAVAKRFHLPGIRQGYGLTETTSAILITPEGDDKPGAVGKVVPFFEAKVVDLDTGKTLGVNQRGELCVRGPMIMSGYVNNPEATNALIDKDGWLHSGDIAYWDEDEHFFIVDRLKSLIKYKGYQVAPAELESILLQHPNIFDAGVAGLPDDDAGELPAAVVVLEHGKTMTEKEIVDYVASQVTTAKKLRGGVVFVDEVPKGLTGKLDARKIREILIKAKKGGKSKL
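Biochemical qHTS of compounds, final roughly 60 µM downward over six points, against 10 nM purified firefly luciferase using Km concentrations of substrates (10 uM D-luciferin, 10 uM ATP) in Tris acetate pH 7.5 buffer; luminescence output.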
SMN2 splice enh: increases expression of the SMN2 splice variant. HEK293 SMN2-luciferase splicing reporter, luminescence, 30-36 h. Potency, µM (doses to about 46.1 µM), without a hit: at the highest dose activity change, positive = activation, usual class: activators. 210,000 compounds, 2.8% hits. AID 1458; note: % of control where 0% means no effect; nearly all actives have a fitted effect of over 55% in size
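HEK293 cells carry an SMN2 minigene-luciferase reporter in which exon 7 inclusion puts luciferase in frame. Cells were seeded at 2000 cells/well, attached for 10-12 hours, then exposed to compounds for 30-36 hours at 37C before ONE-Glo luminescence.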
NPC1 promoter act: activates the NPC1 promoter | Huh7 NPC1 promoter luciferase reporter, 24 h | Potency, µM (series often up to 9.22 µM), inactives show at the highest dose activation, usual class: activators | 320,000 compounds, 2.4% hits | AID 485313; note: % of control where 0% means no effect; nearly all actives have a fitted effect of over 60% in size
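Luminescence from an NPC1 promoter-driven luciferase reporter in stably transfected Huh7 cells was measured after 24 h compound treatment at 37 °C, followed by 10 min ambient incubation with luciferase detection reagent.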
Rab9 prom act: activates the Rab9 promoter; Huh7 Rab9 promoter-luciferase reporter, luminescence, 24 h; Potency, µM (series often up to 9.22 µM), inactives show top-dose activation, negative = inhibition, usual class: activators; 320,000 compounds, 2.8% hits; note: % of control where 0% means no effect; nearly all actives have a fitted effect of over 60% in size
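Stable Rab9-luc Huh7, 1500 cells/well, 2 h settle; cmpd in DMSO, 24 h, 37 °C/5% CO2; luciferase reagent 10 min RT; luminescence.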
KinaseGlo FLuc: counter-screen: inhibitors of Kinase-Glo firefly luciferase | Q27757 | Kinase-Glo luciferase, ATP luminescence, 8 min | Potency, µM (top dose mostly 38.3 µM), for inactives: at the top dose activity change, negative = inhibition, hits mostly inhibitors | 200,000 compounds, 0.28% hits; note: % is set by controls: 0 for no effect and ±100 for the full control effect; nearly all actives have a fitted effect of over 60% in size
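Inhibition of Kinase-Glo luciferase light generation was assessed at 10 uM ATP in pH 7.2 imidazole buffer, with luminescence measured after eight minutes at ambient temperature.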
* hit, by the source's call; ? = inconclusive; nt = no result shown; [ ] = dose if it differs, or a comment. Calls come from the whole dose curve; as a rule, active = well fitted curve in the direction sought with a large enough effect; inconclusive = small, poorly fitted or top-dose-only effect, or another doubt; inactive = no such curve, though single readings can be large; an effect the other way counts as inactive or inconclusive. Potency is the fitted concentration of half-maximal effect.

SMILES	ELG1 genotox	FLuc counter	SMN2 splice enh	NPC1 promoter act	Rab9 prom act	KinaseGlo FLuc
c1ccc(OCCCc2nc(-c3ccccn3)no2)cc1	18.4µM*	?	?	?	3.7%[1.84 µM]	-2.1%
C=CCOc1c(OC)cc(/C=N/Nc2cccc(C(=O)O)c2)c(Br)c1Br	?	?	14.1µM*	2.51µM*	3.16µM*	0.5%
O=C(NCc1nnc2c(C(F)(F)F)cc(Cl)cn12)c1ccc(Br)o1	0.2%	-0.9%	nt	-18.5%	-4.3%	nt
C/C(=N\NC(=O)c1ccc2c(c1)OCO2)c1ccc(C(=O)O)s1	2.4%	?	nt	-0.4%	1.0%	-21.7%
Cc1cccc(C(=O)NCC(=O)N2CC=C(c3ccccc3)CC2)c1	2.4%	-17.7%	nt	0.1%	-4.5%	nt
Cc1ccsc1C(=O)OCc1csc(-c2ccccc2)n1	7.31µM*	0.601µM*	15.8µM*	?	3.98µM*	?
O=C(Nc1ccc(-c2cnco2)cc1)c1ccccc1	?	?	nt	3.16µM*	2.51µM*	nt
Cc1noc(C(C)C)c1C(=O)Nc1ccc(-c2nnc3n2CCCCC3)cc1	0.6%	-0.2%	nt	0.8%	-0.2%	nt
O=C(NCCO)c1ccc2nc(Cc3cccc(Cl)c3)oc2c1	?	2.5%	nt	4.5%	8.3%	nt
O=C(COC(=O)c1cccs1)Nc1nc(-c2ccccc2)cs1	2.4%	-6.7%	nt	5.8%	20.1%	nt
CC(=O)Nc1ccc(S(=O)(=O)N2CCN(c3cc(C)nc4ncnn34)CC2)cc1	2.6%	3.9%	nt	-1.4%	2.0%	-1.9%
Cc1ccc(C2=NC(C)(C)NC2=O)cc1	9.6%	1.2%	-29.8%	-2.4%	0.1%	1.7%
Cc1ccc(OCC(=O)N/N=C\c2ccc(C)o2)c(C)c1	-0.1%	-13.1%	-1.6%	-2.6%	0.4%	0.9%
CN(C)c1ccc(C(=O)Nc2cccc(S(=O)(=O)NC3=NCCCCC3)c2)cc1	8.9%	nt	nt	17.1%	26.0%	nt
COc1ccc(Nc2nc(NCC3CCCO3)c3ccccc3n2)c(OC)c1 (stereo not drawn)	-21.1%	23.9µM*	-43.8%	-3.5%	-6.4%	-0.4%
CC(CNC(=O)c1ccc(OC2CCN(Cc3ccccn3)CC2)cc1)Oc1cccnc1 (stereo not drawn)	-4.2%	1.5%	nt	1.0%	-4.7%	nt
CC(=O)Nc1ccc(Nc2cc(C)nc3c(-c4ccccc4)c(C)nn23)cc1	-1.2%	2.4%	-6.9%	1.9%	-1.3%	0.1%
CSc1ccccc1C(=O)Nc1ccc2c(c1)CCC2	?	15.1µM*	nt	?	1.9%[1.84 µM]	nt
Cc1ccnc(Nc2nc(-c3ccc(Cl)cc3)cs2)c1	?	2.69µM*	nt	2.82µM*	2.82µM*	nt
COC(=O)c1ccccc1NC(=O)CSc1nnc(-c2ccc(C)cc2)o1	?	?	-50.6%	?	?	0.8%
N#C/C(=C\c1ccc(-c2ccc(C(=O)O)cc2)o1)C(=O)Nc1ccccc1C(=O)O	nt	13.5µM*	-4.9%	nt	nt	nt
Cc1ccc(NC(=O)c2sc3nc(CCl)[nH]c(=O)c3c2C)c(C)c1	?	9.53µM*	?	22.2%	?	0.5%
O=C(O)c1ccc2c(c1)OCO2	nt	nt	-21.2%	nt	nt	-5.7%
Cc1[nH]n(-c2ccccc2)c(=O)c1C(=O)Nc1ccccc1	9.2%	16.9µM*	nt	0.2%	12.5%	nt
Cc1ccc2[nH]c3c(=O)n(CC(=O)N(C)Cc4ccccc4)ncc3c2c1	nt	-1.1%	nt	nt	nt	nt
SMILES	ELG1 genotox	FLuc counter	SMN2 splice enh	NPC1 promoter act	Rab9 prom act	KinaseGlo FLuc
O=C(C1=C[C@H](c2ccc(Br)cc2)C[C@H](OCCCCO)O1)N1CCOCC1	9.1%	-38.1%	nt	0.0251µM*	0.02µM*	nt
N#CC1(NC(=O)COC(=O)c2cc([N+](=O)[O-])ccc2N2CCCC2)CCCCC1	-0.2%	-4.0%	nt	0.4%	-2.4%	nt
Cc1ccc(C(=O)c2c[nH]cc2-c2ccccc2)cc1	-0.6%	-21.4%	8.9%	1.4%	-0.1%	0.6%
COc1cccc(N/C=C/C(=O)c2ccc(OC)c(OC)c2)c1	?	1.35µM*	nt	3.55µM*	?	nt
CC(=O)NCCC1CCN(c2nc3nonc3nc2N(C)Cc2ccccc2)CC1	-0.7%	2.7%	nt	0.2%	-4.5%	1.4%
CN(C(=O)c1cccc(NC(=O)c2ccco2)c1)c1ccccc1	-3.0%	1.7%	nt	2.0%	2.7%	nt
NC(=O)C1CCN(c2nc(-c3ccc4occc(=O)c4c3)cs2)CC1	3.6%	?	nt	?	2.51µM*	nt
O=C(c1cc(-c2ccccc2O)on1)N1CCc2ccccc2C1	15.8%	?	21.1%	-4.6%	6.3%	-0.3%
CCc1ccn2cc(-c3ccc4c(c3)OCO4)nc2c1	0.184µM*	0.0601µM*	nt	?	?	nt
CCC(=O)N1CCN(c2ccc(NC(=O)c3ccc4c(c3)OCCO4)cc2)CC1	?	-2.1%	1.9%	0.6%	22.0%	-2.6%
CC(=O)NS(=O)(=O)c1ccc(N2C(=O)CC(Sc3nccc(C)n3)C2=O)cc1 (stereo not drawn)	-0.5%	0.4%	nt	-2.2%	-2.2%	nt
CCC1CCCCN1C(=O)c1cc(-c2ccc(Cl)c(Cl)c2)on1 (stereo not drawn)	?	19µM*	48.4%	?	?	-1.5%
O=C(COc1ccc(Cl)cc1Cl)Nc1cccc(-c2ccc(N3CCOCC3)nn2)c1	1.83µM*	0.426µM*	nt	?	1µM*	nt
COC(=O)/C(=C1/Oc2ccc(C(C)(C)C)cc2S1)C(F)(F)F	?	4.78µM*	-16.2%	?	?	1.0%
Cn1cnc2cc(OC(=O)c3ccccc3)ccc21	3.6%	19µM*	19.6%	-1.9%	-6.7%	-3.1%
Cc1ccc2nc(NC(=O)CCNS(=O)(=O)c3ccc(Br)s3)sc2c1	-3.7%	19µM*	-11.0%	1.2%	4.0%	-1.9%
Cc1ccc(Nc2ncnc3c2oc2ccccc23)cc1	7.31µM*	3.38µM*	12.6µM*	2.51µM*	2µM*	-1.9%
O=C(O)C1C2CCC(C2)C1C(=O)NCCC1=CCCCC1 (stereo not drawn)	0.3%	0.5%	19.4%	0.6%	-0.1%	10.8%
Cc1cc(O)c(C=Nc2ccc(N3CCOCC3)cc2)c(C)c1Cl	-1.1%	4.78µM*	nt	0.4%	5.0%	nt
COc1ccc(OCc2cc(C(=O)N(C)Cc3cc(C4CC4)n[nH]3)no2)c(Cl)c1	?	12µM*	nt	3.55µM*	2.82µM*	nt
COc1ccc(-n2nc3cc(N)c(Br)cc3n2)cc1	18.3µM*	4.78µM*	nt	?	?	nt
COc1cc2c(-c3ccc4[nH]ccc4c3)c(-c3ccc(C#N)cc3)oc(=O)c2cc1OC	-1.0%	-8.1%	nt	10.8%	-1.7%	nt
Fc1cccc2sc(Nc3nnc(-c4ccccc4)o3)nc12	?	3.01µM*	3.16µM*	2.51µM*	3.16µM*	4.5%
O=C(Nc1ccc(OC(F)F)c(Cl)c1)c1ccccn1	2.31µM*	3.38µM*	11.2µM*	1µM*	0.631µM*	-13.8%
O=C(Nc1ccc(Cl)cc1)Nc1nc(-c2ccccc2O)cs1	-0.1%	-4.8%	nt	-1.6%	1.7%	nt
O=C(Cc1cccs1)Nc1nc(-c2ccccc2)cs1	9.6%	15.1µM*	-30.7%	13.5%	1.1%	-3.8%
O=C(O)C(c1ccccc1)C(c1ccccc1)c1ccccc1 (stereo not drawn)	0.3%	?	16.1%	-5.8%	-10.9%	-1.2%
